Results filed as inconclusive are left out.
Assay: qHTS Assay for Lipid Storage Modulators (AID 1519)
Conditions: Drosophila S3 cells, BODIPY lipid droplet/cell ratio, laser cytometry; measured here: cell count channel max response; cells loaded with oleic acid
Outline: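 Cells seeded at 5,000 per well were treated with compounds over a concentration series and loaded with oleic acid (400 uM, as added). Lipid droplet fluorescence (488 nm excitation, 500-530 nm channel) was read by laser-scanning cytometry and normalized to 20 uM Triacsin C.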

SMILES	max response [%]
Cc1noc(C)c1-c1nccc(N2CCOCC2)n1	6.28
CNc1nc(-c2ccc3c(c2)OCO3)nc2ccccc12	2.96
O=c1c(-c2ccccc2)nc2cnc(Nc3ccccc3)nc2n1Cc1cccs1	8.31
c1csc(CNc2ccnc(-c3ccoc3)n2)c1	21.1
Cc1ccccc1-c1nccc(NCCN2CCOCC2)n1	17.5
CCNc1ncc2nc(-c3ccc(OC)cc3)c(=O)n(C[C@H]3CCCO3)c2n1	8.2
CC(=O)NCCNc1nc(-c2cccnc2)nc2ccccc12	21.4
Cc1cccc(CNc2cc(-c3c(C)noc3C)ncn2)c1	14.9
CCNc1ncc2ncc(=O)n(CCOC)c2n1	18.7
CCNc1ncc2nc(-c3ccccc3)c(=O)n(Cc3cccs3)c2n1	17.2
COCCNc1nc(-c2ccccc2Cl)nc2ccccc12	2.91
COc1cccc(-c2cncnc2N(C)Cc2ccco2)c1	38
CN(C)C(=O)c1ccc(-c2cncnc2NCCc2cnc[nH]2)cc1	29.1
Cc1cnc(CNc2ccnc(-c3ccccc3C(F)(F)F)n2)cn1	12.9
FC(F)(F)c1ccccc1-c1nccc(NCc2cccs2)n1	6.69
c1cncc(-c2cncnc2NC2CCNCC2)c1	15.6
c1ccc(Nc2cc(-c3ccoc3)ncn2)cc1	15
Cn1c(=O)c(-c2ccccc2)nc2cncnc21	8.5
CN(C)Cc1ccccc1-c1nc(N(C)C)c2ccccc2n1	9.81
CN(C)c1ncc2nc(-c3ccc(F)cc3)c(=O)n(C)c2n1	18.3

SMILES	max response [%]
O=c1cnc2cnc(Oc3cccc(Cl)c3)nc2n1C[C@H]1CCCO1	22.7
O=c1c(-c2cc(F)cc(F)c2)nc2cnc(Nc3ccccc3)nc2n1C[C@H]1CCCO1	17.2
CCNc1ncc2nc(-c3ccc(F)cc3)c(=O)n(CCOC)c2n1	22.2
CCNc1ncc2nc(C)c(=O)n(CCC#N)c2n1	-0.74
FC(F)(F)c1ccccc1-c1ccc2ncnc(NCc3cccnc3)c2c1	9.95
CCNc1ncc2nc(-c3cccs3)c(=O)n(C)c2n1	3.66
COc1ccc(CNc2ncnc3ccc(-c4cccnc4)cc23)c(OC)c1	-15.1
COc1ccc(-n2c(=O)cnc3cnc(OC)nc32)cc1	24.2
c1csc(CNc2ncnc3ccc(-c4ccoc4)cc23)c1	15.9
Cc1noc(C)c1-c1ccc2ncnc(N3CCN(C)CC3)c2c1	21
COc1ccc(-n2c(=O)c(-c3cccs3)nc3cnc(N(C)C)nc32)cc1	19
O=c1cnc2cncnc2n1Cc1ccccc1Cl	-0.667
Cc1ccccc1-c1cc(Nc2ccccc2)ncn1	30.6
COc1ncc2nc(-c3ccccc3)c(=O)n(-c3ccccc3)c2n1	10.3
COc1ncc2nc(-c3ccc(F)cc3)c(=O)n(-c3ccccc3)c2n1	-0.95
CN1CCN(c2ncc3ncc(=O)n(CCC#N)c3n2)CC1	9.3
Cc1noc(C)c1-c1cncnc1NCc1ccccc1	0.495
COc1cccc(Cn2c(=O)c(-c3ccc(F)cc3)nc3cnc(N(C)C)nc32)c1	20.9
COCCNc1ncnc2ccc(-c3cccc(OC)c3)cc12	-9.38
FC(F)(F)c1ccccc1-c1nc(NCCN2CCOCC2)c2ccccc2n1	18.8

Same assay, conditions: Drosophila S3 cells, BODIPY lipid droplet/cell ratio, laser cytometry; measured here: lipid channel max response; cells loaded with oleic acid

SMILES	max response [%]
Cc1noc(C)c1-c1nccc(N2CCOCC2)n1	17
CNc1nc(-c2ccc3c(c2)OCO3)nc2ccccc12	-1.26
O=c1c(-c2ccccc2)nc2cnc(Nc3ccccc3)nc2n1Cc1cccs1	4.81
c1csc(CNc2ccnc(-c3ccoc3)n2)c1	20.9
Cc1ccccc1-c1nccc(NCCN2CCOCC2)n1	21.4
CCNc1ncc2nc(-c3ccc(OC)cc3)c(=O)n(C[C@H]3CCCO3)c2n1	0.991
CC(=O)NCCNc1nc(-c2cccnc2)nc2ccccc12	27.2
Cc1cccc(CNc2cc(-c3c(C)noc3C)ncn2)c1	22
CCNc1ncc2ncc(=O)n(CCOC)c2n1	22.5
CCNc1ncc2nc(-c3ccccc3)c(=O)n(Cc3cccs3)c2n1	16
COCCNc1nc(-c2ccccc2Cl)nc2ccccc12	4.03
COc1cccc(-c2cncnc2N(C)Cc2ccco2)c1	41.1
CN(C)C(=O)c1ccc(-c2cncnc2NCCc2cnc[nH]2)cc1	30.3
Cc1cnc(CNc2ccnc(-c3ccccc3C(F)(F)F)n2)cn1	20.7
FC(F)(F)c1ccccc1-c1nccc(NCc2cccs2)n1	8.2
c1cncc(-c2cncnc2NC2CCNCC2)c1	20
c1ccc(Nc2cc(-c3ccoc3)ncn2)cc1	22
Cn1c(=O)c(-c2ccccc2)nc2cncnc21	16.6
CN(C)Cc1ccccc1-c1nc(N(C)C)c2ccccc2n1	6.7
CN(C)c1ncc2nc(-c3ccc(F)cc3)c(=O)n(C)c2n1	28.6

SMILES	max response [%]
O=c1cnc2cnc(Oc3cccc(Cl)c3)nc2n1C[C@H]1CCCO1	29.8
O=c1c(-c2cc(F)cc(F)c2)nc2cnc(Nc3ccccc3)nc2n1C[C@H]1CCCO1	2.07
CCNc1ncc2nc(-c3ccc(F)cc3)c(=O)n(CCOC)c2n1	28.8
CCNc1ncc2nc(C)c(=O)n(CCC#N)c2n1	2.02
FC(F)(F)c1ccccc1-c1ccc2ncnc(NCc3cccnc3)c2c1	2.08
CCNc1ncc2nc(-c3cccs3)c(=O)n(C)c2n1	-11.1
COc1ccc(CNc2ncnc3ccc(-c4cccnc4)cc23)c(OC)c1	-21.1
COc1ccc(-n2c(=O)cnc3cnc(OC)nc32)cc1	29.5
c1csc(CNc2ncnc3ccc(-c4ccoc4)cc23)c1	14.7
Cc1noc(C)c1-c1ccc2ncnc(N3CCN(C)CC3)c2c1	4.95
COc1ccc(-n2c(=O)c(-c3cccs3)nc3cnc(N(C)C)nc32)cc1	25.4
O=c1cnc2cncnc2n1Cc1ccccc1Cl	-10.1
Cc1ccccc1-c1cc(Nc2ccccc2)ncn1	31.4
COc1ncc2nc(-c3ccccc3)c(=O)n(-c3ccccc3)c2n1	11.5
COc1ncc2nc(-c3ccc(F)cc3)c(=O)n(-c3ccccc3)c2n1	-1.99
CN1CCN(c2ncc3ncc(=O)n(CCC#N)c3n2)CC1	10.7
Cc1noc(C)c1-c1cncnc1NCc1ccccc1	15.9
COc1cccc(Cn2c(=O)c(-c3ccc(F)cc3)nc3cnc(N(C)C)nc32)c1	28.6
COCCNc1ncnc2ccc(-c3cccc(OC)c3)cc12	-14.2
FC(F)(F)c1ccccc1-c1nc(NCCN2CCOCC2)c2ccccc2n1	21.5
